# Source: PubChem BioAssay AID1578 (Sanford-Burnham Center for Chemical Genomics, 2009)
# In all, about 290,000 compounds went through this assay and about 3,000 (1%) were called active. Rule as the data show it: active = inhibition mostly above about 36% (no sharp cut-off); inactive = mostly below about 34%. The sample as a whole holds a higher share of actives than the screen did.
# Assay: inhibition of NOD1-driven NF-kB reporter – cell-based, luminescence, uHTS, primary screen (AID 1578);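 also: HEK-293T reporter cells stimulated with the NOD1 agonist gamma-tri-DAP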
# Details: NOD1-driven NF-kB luciferase reporter cells, at 4 µM, active compounds read high
row,SMILES,inhibition
1,O=C1c2ccccc2C(=O)c2c1cccc2-n1nnc2ccccc21,3.1% (inactive)
2,Cc1ccc(-c2nc(-c3ccccn3)no2)cc1,89.5% (active)
3,O=C(O)c1cc(N/N=C/c2ccc3c(c2)OCO3)ccc1Cl,-59.6% (inactive)
4,Cc1ccc(S(=O)(=O)Nc2cccc(C(=O)Nc3cc(C)ccn3)c2)cc1,-15.9% (inactive)
5,COc1ccc(/C(C)=N/NC(=O)c2nnn(-c3nonc3N)c2CN(C)c2ccccc2)cc1,-7.2% (inactive)
6,CCOC(=O)c1c(-c2ccccc2)csc1N1C(=O)Nc2ccccc2N1O,-27.8% (inactive)
7,CCOC(=O)c1[nH]n(-c2ccc(Cl)cc2)c(=O)c1C,-33.9% (inactive)
8,O=C(NCCc1ccccc1)c1cccc2c1C(=O)N(C1CCCCC1)C2,-19.5% (inactive)
9,CN(Cc1ccccc1)c1ncnc(N)c1[N+](=O)[O-],46% (inactive)
10,COc1ccc(OC)c(NC(=O)NNC(=O)CCCOc2ccc(Cl)cc2C)c1,-14% (inactive)
11,O=C(COC(=O)c1ccc[nH]c1=O)NCCc1ccc(Cl)cc1Cl,-4.3% (inactive)
12,O=C(CSc1nccc(=O)[nH]1)NC1CCCC1,-1.9% (inactive)
13,Cc1ccc(-c2nnn(CC(=O)N(CCN3CCOCC3)C(C(=O)NC(C)(C)C)c3ccc(C)o3)n2)cc1 (configuration not stated),-14.8% (inactive)
14,CCOc1ccc2noc3c2c1C(=O)c1ccccc1-3,-12.5% (inactive)
15,COc1ccc(NC(=O)c2cc(-c3cc(OC)c(OC)c(OC)c3)nc3ccccc23)cc1OC,43.8% (inactive)
16,COc1ccc(CNC(=S)Nc2ccccc2-c2ccccc2)cc1,-26.8% (inactive)
17,CCOc1ccccc1N1CC(C(=O)N2CCc3ccccc32)CC1=O (configuration not stated),17.6% (inactive)
18,CCc1ccccc1NCC(=O)Nc1ccc(Cl)c(C(F)(F)F)c1,-18.7% (inactive)
19,CCSc1nnc(NC(=O)C2CCCCC2)s1,-31.5% (inactive)
20,Cc1ccc(-n2c(C)cc(C3=NNC(=NC4CC4)SC3)c2C)cc1C,-21.7% (inactive)
21,Oc1ccccc1/C=N/Nc1cccc2cccnc12,-47.2% (inactive)
22,COc1ccc(O)c(/C=N/NS(=O)(=O)c2ccc(C)cc2)c1,1.6% (inactive)
23,Cc1ccc(OCCCCNC2CCCCC2)c(C)c1,30.3% (active)
24,Cc1csc(NC(=O)CSc2nc(C(C)C)nc3ccccc23)n1,12.9% (inactive)
25,COc1ccc(C(=O)NC(CC(=O)O)c2cc([N+](=O)[O-])ccc2Cl)c(SC)c1 (configuration not stated),-14.4% (inactive)
26,CN(C(=O)COc1ccc(Cl)cc1Cl)c1nnc(C23CC4CC(CC(C4)C2)C3)s1,-34.1% (inactive)
27,CC(=O)c1c(C)[nH]c(C(=O)Nc2ccccc2Cl)c1C,-16.6% (inactive)
